A number with no mark means an inactive call. The rule behind the calls is not given here.
System: Rolipram (rat)
Test: PubChem AID 1788
Settings: MDS Pharma lead profiling panel, radioligand binding, at 10 µM, active compounds read high

CCOC(=O)N1CCC(NCCNC(=O)c2ccccc2C)CC1
inhibition: -2%
